These results are taken from PubChem BioAssay AID493056 (National Center for Advancing Translational Sciences (NCATS), 2011).

Structures are written as SMILES. About 2,400 (0.67%) of roughly 360,000 compounds were called active. The sample as a whole holds a higher share of actives than the screen did. Values without a mark were called inactive. No stated cut-off is given here; in the data, active means enhancement above about 30%; inactive means the rest.

Thyrotropin-releasing hormone receptor (Homo sapiens), sequence (P34981 whole entry, looked up): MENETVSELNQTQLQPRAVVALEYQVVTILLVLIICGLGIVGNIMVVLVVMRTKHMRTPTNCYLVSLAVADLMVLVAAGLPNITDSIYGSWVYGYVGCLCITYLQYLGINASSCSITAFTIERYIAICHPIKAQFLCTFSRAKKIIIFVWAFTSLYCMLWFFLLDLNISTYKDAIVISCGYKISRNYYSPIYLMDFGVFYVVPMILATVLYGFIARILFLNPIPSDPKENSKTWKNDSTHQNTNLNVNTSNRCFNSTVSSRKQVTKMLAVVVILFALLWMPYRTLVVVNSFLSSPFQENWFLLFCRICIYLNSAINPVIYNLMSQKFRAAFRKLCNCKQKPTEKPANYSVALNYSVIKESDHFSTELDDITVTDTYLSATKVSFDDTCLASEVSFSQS

The target in the test is Thyrotropin-releasing hormone receptor (Homo sapiens) (UniProt P34981). Put plainly: qHTS for Small Molecule Agonists and Allosteric Enhancers of Human TRH Receptor: Primary Screen for Enhancers. Further: 0% is about no effect. Particulars: TRHR cells, fluo-8 calcium fluorescence, EC20 TRH enhancement; at 2 µM; hits give high values. The essentials:
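TRHR-expressing cells loaded with fluo-8 calcium dye were read kinetically (ex 480/em 530) during compound addition, then stimulated with an EC20 of TRH (10 nM final). Enhancement of the Gq-mediated intracellular calcium response was scored.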
On the technique in general: Quantitative high-throughput screening tests each substance at several concentrations.
Consider `CC1CCN(C(=O)COC(=O)c2cc(=O)[nH]c3ccccc23)CC1`, for which the enhancement is -7.78%. With `O=c1c2ccccc2n(Cc2cccc(Cl)c2)c(=O)n1Cc1ccccc1` the figure was 1.58%; with `Cn1c(C(=O)N2CCC(C(=O)N3CCN(c4ccccc4)CC3)CC2)cc2sccc21`, 0.218%; with `CC(C)Cn1c(C2CC(=O)N(c3ccccc3Cl)C2)nc2ccccc21` (stereo not given), -0.635%. As for `CCn1c(SCC(=O)Nc2nccs2)nnc1-c1ccco1`, the enhancement was 38% (active). For `CCOc1ccc(N/C=C/C(=O)c2cc(OC)c(OC)c(OC)c2)cc1`, the enhancement is 36% (active). Consider `COc1cc(CNCCSc2nnnn2C)ccc1OCc1ccc(Cl)cc1Cl`, for which the enhancement was 1.67%. In the case of `Cc1oc2ccc(O)c(CN3CCOCC3)c2c1C(=O)Nc1cccc(Cl)c1C` it was -0.894%; in that of `COc1cc(OC)c(NC(=O)c2cnc(N3CCCC3)nc2C)cc1Cl`, 0.561%. With `CCCn1c2ccccc2c2cnn(CC(=O)N(C)c3ccccc3CC)c(=O)c21` the figure was 33.2% (active); with `CN(C)c1ccc(NC(=O)CSc2nc(-c3ccco3)cc(C(F)(F)F)n2)cc1`, 10.8%; with `N#CN1CCC(NC(=O)c2ccc(F)cc2)CC1`, 1.17%. For the molecule `COc1ccc(NC(=O)CSc2nc(C)cs2)cc1`, the enhancement was 33.7% (active). Turning to `Cc1nnc(N2CCCC(C(=O)NCCN(C)C)C2)c2nn(-c3ccccc3)c(C)c12` (stereo not given), the enhancement was 1.94%. With `CC1Cc2cc(S(=O)(=O)CCC(=O)NCc3ccc(Cl)cc3)ccc2N1C(=O)C1CC1` (stereo not given) the figure was 3.17%; with `COc1ccc(CCNC(=O)C2CCCN(Cc3nc(-c4cccc(Cl)c4)oc3C)C2)cc1OC` (stereo not given), -8.38%. With `Cc1nc2cccnc2nc1C`, the enhancement was 1.62%. As for `COC(=O)c1cc(NC(=O)CN2CCN(C(C)=O)CC2)cc(C(=O)OC)c1`, the enhancement is 6.58%.

In the case of `COc1ccc(CCN2C(=O)c3oc4cc(C)cc(C)c4c(=O)c3C2c2ccccc2F)cc1OC` (stereo not given), the enhancement is -0.372%.

For `CCn1c(CN2CCC(C)CC2)nc2cc(NC(=O)c3ccccc3[N+](=O)[O-])ccc21`, the enhancement was 3.72%. With `COc1ccccc1C(=O)Nc1c(C(=O)Nc2ccc(C)cc2)oc2ccccc12` the figure was 1.48%. With `C[n+]1ccc(C(=O)NCc2ccccc2)cc1` the figure was -9.31%; with `Cc1nn(C)cc1N1C(=O)c2cccc3c(N)ccc(c23)C1=O`, 30% (active). With `CCOc1ccc(NC(=O)COc2ccc(C(=O)N3CCC(C(N)=O)CC3)cc2OC)cc1` the figure was 1.2%.

Regarding `Cc1ccccc1CC1(CO)CCCN(Cc2ccc3c(c2)OCCO3)C1` (stereo not given), the enhancement is 2.06%. In the case of `O=C(CC(n1cncn1)C(Cl)(Cl)Cl)c1ccc([N+](=O)[O-])cc1` (stereo not given) it was 0.518%; in that of `COC(=O)c1c(NC(=O)C(C)Oc2ccc(Cl)c(C)c2)sc(C)c1C` (stereo not given), -3.22%; in that of `CCc1ccccc1NC(=O)CSc1nc(C)c(C(=O)Nc2ccccc2)c(-c2ccc(Cl)cc2)c1C#N`, -0.268%. In the case of `O=C(CSc1ccc(-c2cccs2)nn1)Nc1ccccc1F` it was 35.3% (active); in that of `Cc1csc2nc(COc3ccc(NC(=O)COc4ccccc4)cc3)cc(=O)n12`, -0.546%. On to `C/C(=N\NC(=O)c1cccc([N+](=O)[O-])c1)c1cccnc1`, for which the enhancement is 3.55%.

Regarding `COc1ccc2oc(=O)c(-c3cn4c(n3)sc3cc(OC)ccc34)cc2c1`, the enhancement was 1.26%. In the case of `Cc1ccc(NC(=O)CSc2nc3c([nH]c4ccccc43)c(=O)n2-c2ccccc2)cc1Cl` it was -2.92%. Regarding `Cc1cccn2c(=O)c3cc(C(=O)NC4CCCCC4)sc3nc12`, the enhancement is 44.3% (active).

Regarding `Cc1ccc(N2CCN(S(=O)(=O)c3ccc(F)cc3)CC2)c(C)c1`, the enhancement was 32% (active).

As to `COc1ccc(Cl)cc1NC(=O)C(C)Sc1nc2c(c(=O)[nH]1)CCCC2` (stereo not given), the enhancement was 0.18%. With `COc1ccc(CCNC(=O)CCc2ccccc2O)cc1OC` the figure was -5.5%; with `O=C(Nc1ccccc1)c1cccnc1Nc1ccccc1`, 47.9% (active); with `COC(=O)c1ccc(CNC(=O)C2CCC(=O)N(Cc3cccc(F)c3)C2)cc1` (stereo not given), -7.88%. In the case of `Cc1cccc(CC(=O)Nc2cccc(-c3cn4cccnc4n3)c2)c1` it was -2.19%; in that of `Cc1ccc(S(=O)(=O)N2CCN(C(=O)c3cccs3)CC2)cc1`, 0.403%. With `O=C(NCCc1csc(-c2ccc(C(F)(F)F)cc2)n1)C(=O)Nc1ccc(F)c(Cl)c1` the figure was 0.606%; with `Cc1n[nH]c(C)c1S(=O)(=O)N1CCCC(C(=O)NCC2COc3ccccc3O2)C1` (stereo not given), -5.61%. Take `COc1ccc(Cl)cc1-n1c(CCC(=O)O)ccc1-c1ccc(C)cc1`: the enhancement was 7.8%. Consider `COc1ccc(OC)c(-c2noc(N3CCN(c4cc(Cl)ccc4C)CC3)n2)c1`, for which the enhancement was -2.59%. Turning to `CCOC(=O)c1ccc(COC(=O)CCc2nc(-c3ccccc3)c(-c3ccccc3)o2)cc1`, the enhancement was 31.7% (active). For `CCCN(CCC)CCNC(=O)c1ccc2c(c1)NC(=O)C(CS(=O)(=O)Cc1cccc(Br)c1)N2` (stereo not given), the enhancement is 5.05%.

For the molecule `Cc1cn(C)c(CC(=O)NCc2ccccc2)c1C(=O)O`, the enhancement was -2.62%. With `CCC(C)NC(=O)Cn1c(=O)n(-c2ccc(Cl)cc2)c(=O)c2c3c(sc21)CCCC3` (stereo not given), the enhancement was 2.95%.

Turning to `COC(=O)c1ccccc1NC(=O)c1ccc(C#N)cc1`, the enhancement was 6.65%. `Cc1ccc(C2CCN(C(=O)c3cnn(-c4ccccc4Cl)c3C3CCN(C(=O)OC(C)(C)C)CC3)C2)cc1` (stereo not given): the enhancement was 3.84%.

Turning to `CCN1CCN(C(=O)C2(NC(=O)Nc3cccc(F)c3)CCCCC2)CC1`, the enhancement is 1.28%. In the case of `Cc1nnc(SCC(=O)NCc2ccccc2Cl)c2nn(-c3ccccc3)c(C)c12` it was 4.74%.

Turning to `Cn1c(C(=O)N2CCCC(C(=O)NCc3ccccc3)C2)cc2sccc21` (stereo not given), the enhancement was 4.18%. With `CCc1ccc(-n2nc(C)c3c(C)cc(=O)n(CC(=O)Nc4ccc(F)cc4C)c32)cc1` the figure was 6.58%.
